Screening results as filed in PubChem BioAssay.
TDP1 cell noCPT: qHTS for Inhibitors of human tyrosyl-DNA phosphodiesterase 1 (TDP1): qHTS in cells in absence of CPT. actives 15% (n = 420,000). DT40 Tdp1-/- hTDP1 cells, no CPT, ATP luminescence, 48 h. AID 686978, 2013. Potency, µM (titrated, usually from 46.2 µM), for the others: at the highest dose activity change, negative = growth inhibition, most hits filed as inhibitors; further: nearly all actives have a fitted effect of over 55% in size
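Luminescent ATP content (CellTiter-Glo) served as the growth readout. Knockout chicken DT40 cells expressing human TDP1 were exposed to compounds without camptothecin for a minimum 48 hr at 37 °C.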
HT1080 IDH1KD tx: toxicity to HT-1080 IDH1 knockdown cells (counter line); HT-1080 IDH1 knockdown viability, ATP luminescence, 48 h; Potency, µM (series often up to 46.1 µM), without a hit: at the highest dose activity, negative = toxicity, most hits filed as cytotoxic; actives 2% (n = 360,000);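 further: 0% = DMSO wells and -100% = cell-free medium wells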
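Cytotoxicity counter-line: IDH1KD HT-1080, 48 h, CellTiter-Glo. Curves classed by r2, magnitude and activity.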
KB-V1 MDR tox: KB-V1 MDR subline cytotoxicity. KB-V1 MDR cells viability, CellTiter-Glo, 72 h. Potency, µM (titrated, usually from 46.1 µM), hits mostly cytotoxic. actives 3.4% (n = 400,000). AID 1347076; further: nearly all actives have a fitted effect of over 60% in size
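Cells of the MDR subline KB-V1 are plated, dosed with compound at multiple concentrations, and incubated 72 h at 37 degrees C; CellTiter-Glo is then added and luminescence read after 10 min.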
HT1080-NT tox: kills 2HG-producing HT-1080-NT fibrosarcoma cells; HT-1080-NT fibrosarcoma viability, CellTiter-Glo ATP luminescence, 48 h; Potency, µM (series often up to 46.1 µM), without a hit: at the highest dose activity, negative = less viability, hits mostly cytotoxic; actives 1.6% (n = 360,000); AID 686970;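 further: NT is the 2HG producing partner of a matched IDH1 knockdown line; 0% = DMSO-treated cells and -100% = media-only wells without cells; nearly all actives have a fitted effect of over 55% in size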
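Viability by CellTiter-Glo luminescence after 48 h compound exposure at 37C of HT-1080-NT cells (750/well, RPMI, 5% FBS). % activity scaled between DMSO wells and medium-only wells, then curve-fitted and categorized by curve class.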
DT40 TDP1 CPT: growth inhibition of DT40 Tdp1-/-;hTDP1 cells with camptothecin (screen for TDP1 inhibitors); AID 686979; chicken DT40 Tdp1-/-;hTDP1 cells + 20 nM CPT, ATP luminescence, 48 h; Potency, µM (highest dose often 46.2 µM), inactives show at the highest dose activity change, negative = growth inhibition, most hits filed as inhibitors; actives 12% (n = 420,000); further: nearly all actives have a fitted effect of over 55% in size
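Chicken DT40 Tdp1-/- cells complemented with human TDP1, 400 cells/well, exposed to compounds plus 20 nM camptothecin for at least 48 h at 37 C; viability read as ATP content by CellTiter-Glo luminescence.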
KB-3-1 cytotox: KB-3-1 parental cell cytotoxicity; KB-3-1 viability, CellTiter-Glo ATP luminescence, 72 h; Potency, µM (titrated, usually from 46.1 µM), usual class: cytotoxic; actives 1.4% (n = 400,000); AID 1347075; further: nearly all actives have a fitted effect of over 60% in size
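Cells are dispensed, compounds pinned in, plates held at 37 °C for 72 h, then CellTiter-Glo is added and luminescence read after 10 minutes. Cell line: parental KB-3-1 in phenol-red-free DMEM, 10% FBS.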
An asterisk follows results filed as active; i = inactive; u = inconclusive; x = no result shown; [ ] = remark or other dose. Only some compounds are listed: those with a hit (about 19% of all), similar ones and a draw of the others. The call rests on the fitted dose curve; in most records, active means well fitted curve in the direction sought with a large enough effect; inconclusive means small, poorly fitted or top-dose-only effect, or another doubt; inactive means no such curve, though single readings can be large; an effect the other way counts as inactive or inconclusive. Unless noted, on the % scale 0 is the no-effect control and ±100 the full control effect; potency means the concentration at half of the fitted maximal effect.

SMILES	TDP1 cell noCPT	HT1080 IDH1KD tx	KB-V1 MDR tox	HT1080-NT tox	DT40 TDP1 CPT	KB-3-1 cytotox
COc1cccc(NC(=O)CN2C(=O)NC3(CCCc4ccccc43)C2=O)c1 (stereo not drawn)	15%	3%	i	-2%	-29%	i
Cc1cc(C)cc(C(=O)NCCn2cc(C(=O)N3CCSCC3)nn2)c1	-10%	x	x	x	11%[9.04 µM]	x
O=C(NC1CCN(Cc2ccccc2Cl)CC1)c1ccccc1	u	10%	i	0%	-24%	i
Cc1cccc(N2C(=O)N(CC(=O)C(C)(C)C)c3ccccc3S2(=O)=O)c1C	13µM*	x	i	x	15µM*	i
O=C1CCCC2=C1C(c1ccsc1)CC(=O)N2c1ccccc1F (stereo not drawn)	-9%	-7%	i	-9%	0%	i
CCOc1ccc(S(=O)(=O)N2CCN(CC(O)COc3cccc([N+](=O)[O-])c3)CC2)cc1 (stereo not drawn)	23µM*	-19%	u	1%	15µM*	i
COc1ccc(NC(=O)Nc2cccc3ccccc23)c(OC)c1	4%	u	i	u	u	i
O=C(Nc1ccccc1Cl)c1cc(C2CCCCN2C(=O)CCc2ccccc2)on1 (stereo not drawn)	u	-8%	i	-22%	u	i
CC(C)(C)C1CCC(OCC(O)CN2CCN(c3ccccc3)CC2)CC1 (stereo not drawn)	u	u	u	-19%	u	i
COc1cccc(/C=C/C(=O)OCC(=O)c2ccc(C)c(C)c2)c1OC	26µM*	0%	i	-4%	-28%	i
COc1ccccc1OCCNC(=O)CN1C(=O)NC2(CCCCC2)C1=O	16%	3%	i	8%[9.24 µM]	6%	i
CC(=O)/C(=N/Nc1ccccc1)Sc1nnc(CCc2ccccc2)n1-c1ccccc1	18µM*	-3%	23µM*	-4%	12µM*	i
CC(C)C[C@H](NC(=O)c1nc[nH]c1C(=O)NC1CCN(C(=O)OC(C)(C)C)CC1)C(=O)OC(C)(C)C	18µM*	u	i	u	u	u
COC(=O)c1sc2ccccc2c1-n1cccc1C(=O)C(=O)Nc1ccc(Cl)cc1	u	0%	12µM*	-2%	u	u
COc1ccc(C)cc1NC(=O)C(Sc1nnc(Nc2cc(C)ccc2OC)s1)c1ccccc1 (stereo not drawn)	u	2%	i	3%	u	i
CC(C)=CCCC(C)CN1CCC(N2CCC(C(=O)N3CCCC3)CC2)CC1 (stereo not drawn)	16µM*	u	i	-4%	u	i
CN1C(=O)[C@H](Cc2ccc([N+](=O)[O-])cc2)NC1=S	u	-8%	i	-9%	u	i
O=C(O)c1ccccc1NC(=O)c1cc(-c2ccccc2)nc2ccccc12	u	-9%	i	0%	-5%	i
CCn1c(O)c(/C=N/N=C/c2ccccc2)c2ccc(C3=NNC(=O)CC3)cc21	18µM*	u	u	-11%	u	u
O=C(CSc1ccc(-c2cccs2)nn1)N1CCCCC1	-7%	19%	i	1%	-12%	i
Cc1nc2ccccc2nc1OCC(=O)Nc1ccc2ccccc2c1	u	2%	u	3%	-9%	i
Cn1c2ccccc2c2ncn(CCC3=CCCCC3)c(=O)c21	u	-19%	16µM*	-17%	u	i
